Compound activity deposited in PubChem by National Center for Advancing Translational Sciences (NCATS).
Shiga inhibitor – blocks Shiga toxin action in Vero cells | AID 2315 | inhibition, % at 38.7 µM | 290,000 tested, 9.2% active | Vero cells, Shiga toxin protein synthesis inhibition reporter; in the data active means inhibition mostly above about 28%, no sharp cut-off; inactive means mostly below about 43%; further: 0% is about no effect
NS1 function inh – blocks influenza NS1 protein function; Potency, µM (doses to about 46.1 µM), without a hit: top-dose activity, positive = more growth; 270,000 tested, 0.4% active; AID 2326; calls by dose curve; further: potency means the concentration at half of the fitted maximal effect; actives are rising curves; nearly all actives have a fitted effect of over 50% in size
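In this qHTS, NS1 from influenza A is expressed in budding yeast, where it slows growth. Cells are switched from glucose to 2% galactose medium (pH 6.0, -URA), treated with compound, and growth recovery is read at OD600.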
Sm TGR block – inhibitors of Schistosoma mansoni thioredoxin glutathione reductase. purified TGR, DTNB reduction, TNB absorbance 405 nm. Potency, µM (series often up to 114 µM), inactives show top-dose activity change, negative = inhibition, most hits filed as inhibitors. AID 485364. Q962Y6. 360,000 tested, 3% active; further: potency means the concentration at half of the fitted maximal effect; on the % scale 0 is the no-effect control and ±100 the full control effect; nearly all actives have a fitted effect of over 60% in size
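First, TGR (20 nM dispensed) and NADPH were mixed with compound. Second, a 15 min room-temperature incubation followed. Third, further NADPH and then DTNB were added to start the reaction. Finally, TNB absorbance was monitored kinetically.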
Pf growth 96h – inhibits malaria parasite growth, 96 h; 320,000 tested, 6.9% active; Potency, µM (doses to about 28.7 µM), for the others: top-dose activity change, negative = inhibition, most hits filed as inhibitors; P. falciparum luciferase reporter growth, 96 h; further: potency means the concentration at half of the fitted maximal effect; on the % scale 0 is the no-effect control and ±100 the full control effect
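Luminescence readout: decreased luciferase signal marks inhibited growth of reporter-expressing P. falciparum in infected red cells (2% hematocrit, 0.05% parasitemia final), exposed to compound two generations (96 h, 37 C, 5% CO2).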
CHX counter – counter-screen hit for Shiga toxin inhibitors, cycloheximide; max response, %; 300,000 tested, 12% active; cell reporter, cycloheximide protein synthesis inhibition counterscreen; AID 2314; in the data active means max response mostly above about 13%, no sharp cut-off; inactive means mostly below about 14%; further: read at 38.3 µM for the half of the compounds with a filed dose; 0% is about no effect
Pf growth 48h – P. falciparum growth inhibition at 48 hours (one generation); 310,000 tested, 5.9% active; Potency, µM (series often up to 28.7 µM), inactives show at the highest dose activity change, negative = inhibition, most hits filed as inhibitors; P. falciparum luciferase growth in erythrocytes, 48 h; further: potency means the concentration at half of the fitted maximal effect; on the % scale 0 is the no-effect control and ±100 the full control effect
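Erythrocytes infected with P. falciparum carrying an integrated firefly luciferase reporter (2% hematocrit, 0.1% parasitemia final) were exposed to compounds in RPMI 1640 with 0.5% Albumax at 37 C, 5% CO2. Growth inhibition was scored as reduced luminescence.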
The depositor's hits bear a star; [ ] = dose if it differs, or a comment. Compounds with a hit are over-represented: about 21% of the library has one in this group of screens. Unless noted, the call rests on the fitted dose curve; in most records, active means well fitted curve in the direction sought with a large enough effect; inconclusive means small, poorly fitted or top-dose-only effect, or another doubt; inactive means no such curve, though single readings can be large; an effect the other way counts as inactive or inconclusive.

What do the screens show for `CCOc1ccc(OCc2ccc(C(=O)N(CC)CC)cc2)cc1`?
Shiga inhibitor: 121.9*; Sm TGR block: -8.3%; Pf growth 96h: -25.5%; CHX counter: 32.5*; Pf growth 48h: 21.9%

What do the screens show for `COC(=O)[C@@]12CCCN1[C@H](c1ccc(-c3cccc(Cl)c3)c(OC)c1)[C@H]1C(=O)N(C)C(=O)[C@H]12`?
Sm TGR block: inconclusive; Pf growth 96h: 0.329µM*; Pf growth 48h: 2.33µM*

How did Cc1cc(C)cc(SCc2noc(C(=O)NCCCN3CCOCC3)c2C(=O)NCCCN2CCOCC2)c1 do in these assays?
Shiga inhibitor: -6.7; NS1 function inh: 6.2%; Sm TGR block: 1.2%; Pf growth 96h: inconclusive; CHX counter: -2.3; Pf growth 48h: 9.28µM*

Results for CC(C)OC(=O)CSc1nc2c(cc1C#N)CCCCC2 ?
Shiga inhibitor: 9.1; NS1 function inh: 0.0%; Pf growth 96h: inconclusive; CHX counter: 14.0; Pf growth 48h: 94.5%

Results for C/[N+]([O-])=C\CC(=O)c1ccc(-c2ccccc2)cc1 ?
Shiga inhibitor: 20.0; Sm TGR block: inconclusive; Pf growth 96h: 3.6%; CHX counter: 24.5*; Pf growth 48h: inconclusive

What do the screens show for `Cc1ccc(Nc2cc(C)nc3ncnn23)c(C)c1`?
NS1 function inh: -1.3%; Sm TGR block: 16.4%; Pf growth 96h: 1.47µM*; CHX counter: -1.0; Pf growth 48h: -9.6%

What do the screens show for `CCOc1ccccc1NC(=O)Cn1c(=O)n(-c2ccccc2)c(=O)c2c1c1cc(C)ccc1n2C`?
Sm TGR block: 1.7%

Results for O=C(Nc1ccc(-c2nc3c(ccc4ccccc43)o2)cc1)c1ccco1 ?
Shiga inhibitor: 29.3; NS1 function inh: -9.6%; Sm TGR block: 2.8%; Pf growth 96h: 1.85µM*; CHX counter: 26.1*

What do the screens show for `CCO[C@@H]1OC(C(=O)N2CCN(Cc3ccccc3)CC2)=C[C@H](C2CC2)[C@H]1CCCO`?
Shiga inhibitor: -14.0; NS1 function inh: 0.4%; Sm TGR block: -28.4%; Pf growth 96h: inconclusive; CHX counter: -1.2; Pf growth 48h: inconclusive

How did O=C(Nc1ccnn1C1CCN(Cc2ccc(C#CCCO)cc2)CC1)c1cccc(F)c1 do in these assays?
Shiga inhibitor: -15.5; NS1 function inh: -3.9%; Sm TGR block: 1.2%; Pf growth 96h: inconclusive; CHX counter: -2.7; Pf growth 48h: -17.3%

Results for CN(Cc1cccnc1)Cc1c(C(=O)N2CCc3ccccc3C2)nc2ccc(Cl)cn12 ?
Shiga inhibitor: -3.5; NS1 function inh: 0.5%; Sm TGR block: 31.6µM*; Pf growth 96h: -17.3%; CHX counter: -0.9; Pf growth 48h: inconclusive

How did CC(=O)c1cc2c(cc1NC(=O)CCCC(=O)O)OCO2 do in these assays?
Shiga inhibitor: -11.0; NS1 function inh: 4.1%; Sm TGR block: -15.2%; Pf growth 96h: 21.9%; CHX counter: -4.5; Pf growth 48h: 0.9%

What do the screens show for `Cc1cccc2cc3c(N)c(C(=O)N4CCOCC4)sc3nc12`?
Shiga inhibitor: 115.2*; NS1 function inh: -8.7%; Sm TGR block: 8.6%; Pf growth 96h: -8.5%; CHX counter: 50.5*; Pf growth 48h: 295.0%

What do the screens show for `O=C1OCc2ccc(NC(=O)C3CCCCC3)cc21`?
Shiga inhibitor: -14.4; NS1 function inh: 4.1%; Sm TGR block: 4.1%; Pf growth 96h: 20.2%; CHX counter: -0.9; Pf growth 48h: 30.7%

What do the screens show for `Cc1ccc(S(=O)(=O)Oc2ccc(N3C(=O)C4C5CCC(C5)C4C3=O)cc2)cc1` (stereo unspecified)?
Shiga inhibitor: 12.4; Sm TGR block: -5.6%; Pf growth 96h: 27.0%; CHX counter: 17.8; Pf growth 48h: inconclusive

Results for Cc1csc(C(C#N)C(=O)c2cc3ccccc3o2)n1 (stereo unspecified) ?
Shiga inhibitor: 55.1*; NS1 function inh: -62.8%; Sm TGR block: -4.1%; Pf growth 96h: 20.4%; CHX counter: 25.2*; Pf growth 48h: 100.0%

Results for CSc1cccc(N2CC(C(=O)N(CC(C)C)c3c(N)n(Cc4ccccc4)c(=O)[nH]c3=O)CC2=O)c1 (stereo unspecified) ?
Sm TGR block: 1.3%; Pf growth 96h: inconclusive; Pf growth 48h: inconclusive

What do the screens show for `CCOc1ccc(NC(=S)NCc2nc3ccccc3[nH]2)cc1`?
Shiga inhibitor: 22.7; Sm TGR block: 0.0%; Pf growth 96h: 5.4%; CHX counter: 13.2; Pf growth 48h: 17.9%

Results for CN(C)c1ccc(N=Nc2ccccc2Br)cc1 ?
Shiga inhibitor: 37.0*; NS1 function inh: -2.8%; Sm TGR block: -5.2%; Pf growth 96h: 440.5%; CHX counter: 38.1*; Pf growth 48h: 97.9%

How did O=C1NC(=S)NC(=O)C1=Cc1cccn1-c1ccc(O)cc1 do in these assays?
Shiga inhibitor: 30.8; Sm TGR block: inconclusive; Pf growth 96h: 13.7%; CHX counter: -3.5; Pf growth 48h: 0.0%

What do the screens show for `NC(=O)c1ccc(NCCCN2CCOCC2)c([N+](=O)[O-])c1`?
Shiga inhibitor: -17.3; NS1 function inh: 0.7%; Pf growth 96h: -1.5%; CHX counter: -2.6; Pf growth 48h: 7.5%

How did COc1ccccc1N1CCN(C(=O)c2cc(-c3ccccc3O)on2)CC1 do in these assays?
Shiga inhibitor: 2.4; NS1 function inh: -5.1%; Sm TGR block: -14.2%; Pf growth 96h: -3.4%; CHX counter: 1.4; Pf growth 48h: inconclusive

What do the screens show for `COc1cc(/C=C2\CC/C(=C\c3cc(OC)c(O)c(OC)c3)C2=O)cc(OC)c1O`?
Shiga inhibitor: -11.0; NS1 function inh: 13.9%; Sm TGR block: 28.2µM*; Pf growth 96h: 6.57µM*; CHX counter: 1.4; Pf growth 48h: inconclusive

How did N#Cc1ccccc1NC(=O)CN1CCOCC1 do in these assays?
Shiga inhibitor: -2.8; NS1 function inh: 29.4%; Sm TGR block: 0.6%; Pf growth 96h: 11.7µM*; CHX counter: -2.3; Pf growth 48h: 5.0%

How did OC(CNC1Cc2ccccc2C1)c1ccccc1 (stereo unspecified) do in these assays?
Shiga inhibitor: 4.2; NS1 function inh: 0.6%; Sm TGR block: 0.0%; Pf growth 96h: 13.1µM*; CHX counter: 9.3; Pf growth 48h: 11.7µM*

Results for COc1ccc(-c2cc(C(F)(F)F)nc(SCC(=O)N3CCCCC3C)n2)cc1OC (stereo unspecified) ?
Sm TGR block: 4.0%

Results for COc1ccc(Nc2cc(C)nc3ncnn23)c(OC)c1 ?
Shiga inhibitor: -4.6; NS1 function inh: inconclusive; Sm TGR block: 0.0%; Pf growth 96h: 2.94µM*; CHX counter: -3.5

Results for COc1ccc(Cn2nnnc2C(C(C)C)N2CCN(c3ccccc3OC)CC2)cc1 (stereo unspecified) ?
Shiga inhibitor: -6.2; NS1 function inh: -35.2%; Sm TGR block: 8.2%; Pf growth 96h: 15.1%; CHX counter: 7.7; Pf growth 48h: 4.65µM*

What do the screens show for `O=C(c1ccccc1)c1ccc(OCC(O)CNCc2cccc(Cl)c2)cc1` (stereo unspecified)?
Shiga inhibitor: 2.0; NS1 function inh: -5.2%; Sm TGR block: -10.7%; Pf growth 96h: -26.8%; CHX counter: 1.1; Pf growth 48h: -26.9%
